# Article PMC4336329 (PLoS ONE, 2015)
# Out of some 310,000 compounds screened, about 14,000 (4.5%) showed an effect of 50% or more. The effect is printed as a negative number. The sample holds strong results, similar compounds and a random draw of the others, so the mix is not that of the screen.
# Target: human ether-à-go-go-related gene (hERG) potassium channel (human, UniProt Q12809)
# Assay: primary screen, population patch clamp on CHO cells stably expressing hERG; higher = less effect of the substance
# 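Note: peak tail current of the secondary pulse compared with the same well before compound.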
# Chain of human ether-à-go-go-related gene (hERG) potassium channel (Q12809 whole entry, looked up): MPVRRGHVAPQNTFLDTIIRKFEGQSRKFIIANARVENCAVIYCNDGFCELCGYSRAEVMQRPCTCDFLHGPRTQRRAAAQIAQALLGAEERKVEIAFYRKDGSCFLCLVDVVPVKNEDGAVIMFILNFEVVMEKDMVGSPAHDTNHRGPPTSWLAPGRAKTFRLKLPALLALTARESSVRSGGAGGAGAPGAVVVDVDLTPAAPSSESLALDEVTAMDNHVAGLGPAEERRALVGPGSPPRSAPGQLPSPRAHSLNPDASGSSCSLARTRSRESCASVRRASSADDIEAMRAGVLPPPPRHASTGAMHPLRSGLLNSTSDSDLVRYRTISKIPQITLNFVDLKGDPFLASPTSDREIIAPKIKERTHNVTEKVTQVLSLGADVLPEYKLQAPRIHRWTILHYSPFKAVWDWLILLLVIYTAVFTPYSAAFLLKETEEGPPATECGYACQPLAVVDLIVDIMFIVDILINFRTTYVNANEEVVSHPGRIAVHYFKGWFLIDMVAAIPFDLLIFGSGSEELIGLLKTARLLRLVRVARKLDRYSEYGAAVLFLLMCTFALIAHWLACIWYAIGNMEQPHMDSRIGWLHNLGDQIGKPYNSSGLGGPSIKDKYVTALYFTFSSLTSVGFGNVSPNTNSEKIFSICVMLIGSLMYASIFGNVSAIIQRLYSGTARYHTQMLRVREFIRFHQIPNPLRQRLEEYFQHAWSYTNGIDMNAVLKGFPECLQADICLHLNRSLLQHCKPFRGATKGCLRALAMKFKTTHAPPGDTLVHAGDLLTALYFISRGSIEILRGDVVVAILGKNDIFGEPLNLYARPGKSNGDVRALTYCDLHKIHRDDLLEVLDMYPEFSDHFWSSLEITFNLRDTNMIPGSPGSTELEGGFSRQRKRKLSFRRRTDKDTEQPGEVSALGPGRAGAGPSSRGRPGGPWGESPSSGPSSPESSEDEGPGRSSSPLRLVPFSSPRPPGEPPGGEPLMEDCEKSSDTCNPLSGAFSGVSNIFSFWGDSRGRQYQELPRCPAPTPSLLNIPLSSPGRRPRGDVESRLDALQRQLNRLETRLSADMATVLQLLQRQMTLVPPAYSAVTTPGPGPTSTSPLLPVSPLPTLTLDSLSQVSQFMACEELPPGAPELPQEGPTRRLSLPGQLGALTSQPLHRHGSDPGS
row,Structure (SMILES),"hERG current change (%, negative = inhibition) at 10uM [%]"
1,CC(=O)N1CC(=O)Nc2ccc(C)cc2C1c1ccccc1 (stereo not shown),14.7
2,O=C(Cn1cc(Cl)ccc1=O)c1ccc(Cl)cc1,11.7
3,CCOC(=O)N1CCC(NC(=O)c2ccc3c(=O)n4c(nc3c2)CCCC4)CC1,12
4,Cc1cc2nc(C3CCN(Cc4nnnn4Cc4cccs4)CC3)[nH]c2cc1C,-83
5,CC(C)(C)OC(=O)c1c(N)n(Cc2ccco2)c2nc3ccccc3nc12,-5.55
6,COc1cc(-c2[nH]ncc2CN2CCN(Cc3cccs3)CC2)cc(OC)c1OC,-50.3
7,O=C(Cc1ccccc1[N+](=O)[O-])N/N=C/c1cccnc1,10
8,O=P(C(c1ccc2c(c1)OCO2)N1CCOCC1)(N1CCOCC1)N1CCOCC1 (stereo not shown),4.64
9,Cl.FC(F)(F)c1cccc(N2CCNCC2)c1,-13.3
10,CCn1cc(CN2CCCC(C(=O)Nc3ccc(-c4cscn4)cc3)C2)c(C)n1 (stereo not shown),-8.71
11,CN1CCN(c2ccc(NC(=O)c3ccc4ccccc4c3)cc2)CC1,-66.1
12,CCN(c1ccccc1)S(=O)(=O)c1ccc(Cl)c(NC(=O)CSc2nnc(C)s2)c1,-24.2
13,CN(CC(=O)Nc1ccccc1Br)C(=O)CNC(=O)c1ccc(Oc2ccccc2)cc1,-17.8
14,COc1ccc(-c2cnc(NCc3cc4c(cc3[N+](=O)[O-])OCO4)n2C)cc1,-48.4
15,N/C(=N\OC(=O)COc1ccc2ccccc2c1)c1ccccn1,-1.39
16,O=C(c1ccc2c(=O)n3c(nc2c1)CCCCC3)N1CCN(Cc2ccccc2)CC1,-2.69
17,CCn1c(N2CCN(Cc3ccc([N+](=O)[O-])cc3)CC2)nc2ccccc21.Cl,-74.7
18,O=C(CNC(=O)c1ccco1)OCC(=O)c1ccc([N+](=O)[O-])cc1,11.9
19,O=C(NCCc1ccccc1)c1cc(-c2ccccc2)c(N2CCOCC2)s1,3.07
20,Cc1ccc(C2=NS(=O)(=O)N(C)C(C(=O)NCc3ccccc3)=C2)cc1,-0.52
21,O=C(NC1CC1)c1ccc2c3c(cccc13)CC2,-2.52
22,CN(Cc1ccccc1)C(=O)CCS(=O)(=O)c1cc2c(cc1Cl)NC(=O)CO2,-38.9

row,Structure (SMILES),"hERG current change (%, negative = inhibition) at 10uM [%]"
1,Cc1ccc(S(=O)(=O)N2CCN(C(=O)c3ccc(Br)o3)CC2)c(C)c1,-55
2,CC1CCN(S(=O)(=O)c2ccc(NC(=O)CN3CCN(c4ccccc4)CC3)cc2)CC1,-58.2
3,CC(C)C[C@H]1C(=O)N2CCC[C@H]2[C@]2(O)O[C@](NC(=O)C3C=C4c5cccc6[nH]c(Br)c(c56)C[C@H]4N(C)C3)(C(C)C)C(=O)N12.CS(=O)(=O)O (stereo partly shown),20.4
4,COc1ccc(/C=C/C(=O)Nc2ccccc2C(F)(F)F)cc1OC,-4.62
5,Cc1ccc(NC(=O)Nc2cnccn2)cc1,5.11
6,CN(C)c1nc(N)c([N+](=O)[O-])c(N2CCCCCC2)n1,2.69
7,O=C(CN(C(=O)C1CSC(=O)C1)c1ccccc1F)NCc1ccc2c(c1)OCO2 (stereo not shown),-12.4
8,O=C(COC(=O)CCNS(=O)(=O)c1cccs1)Nc1cc(C(F)(F)F)ccc1Cl,-26.1
9,O=c1oc2ccccc2c(N2CCCCC2)c1CN1CCCCC1,-18.4
10,Cc1cc(N2CCCC2)nc2ccc(NC(=S)NCCCN3CCC(C)CC3)cc12,-29.6
11,CCc1nnc(NS(=O)(=O)c2ccc(NC(=O)/C=C/c3ccc(F)cc3)cc2)s1,8.28
12,Clc1ccc(CO/N=C/c2cccs2)cc1,12.4
13,O=C(Nc1ccc(OCC(F)(F)C(F)F)c(C(F)(F)F)c1)c1ccccc1O,9.65
14,CCCNC(=O)c1onc(CSc2nc3ccccc3[nH]2)c1C(=O)NCCC,-35.7
15,CCCC(=O)c1ccc(N2CCN(C(=O)c3cccs3)CC2)c(F)c1,-75.1
16,Cc1c(NC(=S)Nc2ccccc2C(F)(F)F)cccc1[N+](=O)[O-],8.27
17,O=C(CN1C(=O)CSCC1=O)Nc1ccc2c(c1)OCO2,16.2
18,CCOc1ccc(CN2CCN(S(=O)(=O)c3ccc(NC(C)=O)cc3)CC2)cc1OC.O=C(O)C(=O)O,-35.4
19,Cc1ccc2nc(N3CCN(C(=O)c4cccs4)CC3)c(C#N)cc2c1,-76.9
20,COc1ccc(/C=C/C(=O)NCCCn2ccnc2)cc1,-30.9
21,CCN(CC)c1ncnc2sc(C(=O)N3CCN(c4ccccc4)CC3)c(C)c12,-50.2
22,CC(NCCOc1ccccc1F)C(=O)Nc1ccc(S(N)(=O)=O)cc1 (stereo not shown),13.4

row,Structure (SMILES),"hERG current change (%, negative = inhibition) at 10uM [%]"
1,Cc1cccc(NC(=O)c2cc3c(=O)n4ccccc4nc3s2)c1,10.8
2,CCOc1ccccc1C1CC(=O)Nc2cc3c(cc21)OCCO3 (stereo not shown),-2.02
3,CN1CCCC(OC(=O)COc2ccc(Br)cc2)C1.Cl (stereo not shown),-12.8
4,Cc1[nH][nH]c(=O)c1C(c1cc(Br)ccc1O)c1c(C)[nH][nH]c1=O,12
5,COc1ccccc1/C=N/NC(=O)c1cccc(OC(F)(F)C(F)F)c1,-9.51
6,COc1ccc(C=C(C#N)C#N)c(CSc2ccccn2)c1,1.19
7,CCOc1ccc(OCc2cccc(C(=O)O)c2)cc1,8.48
8,O=C1OC(C(=O)Nc2nccs2)Cc2ccccc21 (stereo not shown),12.7
9,C/C(=N\Nc1nc2ccccc2[nH]1)c1cccs1,-19.2
10,Cc1ccc(S(=O)(=O)N2CCC(C(=O)N[C@H](C(=O)NCc3ccco3)C(C)C)CC2)cc1,-15.9
11,CCC(=O)n1nc(-c2ccc(Cl)cc2)nc1N,3.71
12,Cc1ccc(C(=O)N2CCN(CCNC(=O)C(=O)NCc3ccc(Cl)cc3)CC2)cc1,-74
13,O=C(C1CCC(Cn2c(=O)[nH]c3ccccc3c2=O)CC1)N1CCN(c2ccccc2)CC1 (stereo not shown),6.47
14,COc1ccc(NC(=S)NCCCN2CCCC2)cc1,5.95
15,Cc1csc(C(C)NC(=O)c2ccc(OC3CCN(CCc4ccccc4)CC3)cc2)n1 (stereo not shown),-66.2
16,CCn1cc(S(=O)(=O)NC(C)c2cc(OC)ccc2OC)cn1 (stereo not shown),1.25
17,COCCN=C1N[C@@H](c2ccc(Br)cc2)C(C(=O)OC)=C(C)N1Cc1ccccc1,-55.3
18,CCOC(=O)C1(Cc2ccccc2)CCCN(Cc2ccncc2)C1 (stereo not shown),-17.4
19,CC(=O)N1CCC2(CC1)C/C(=N\NC(=S)Nc1ccccc1F)c1cc(O)ccc1O2,-69
20,COc1ccc(CCNC2CCCCCC2)cc1,-4.62
21,COc1cccc(C(=O)Nc2ccc(NC(=O)Cc3ccccc3)cc2)c1,-24.1
22,O=C(C#Cc1ccccc1)NCc1ccccc1F,-2.39

row,Structure (SMILES),"hERG current change (%, negative = inhibition) at 10uM [%]"
1,O=C(Cn1c(CO)nc2ccccc21)NCCc1ccccc1,-3.08
2,CCOC(=O)C1(CCOC)CCN(Cc2ccncc2)CC1,8.26
3,Cc1ccccc1NC(=O)Cn1nc(C(F)(F)F)cc1C1CC1,8.48
4,CC(=O)N1CCN(c2ccccc2NC(=O)c2cc3ccccc3o2)CC1,-49.8
5,CCC(C)N1C(=O)CCC1C(=O)N1CCN(c2ccc(F)cc2)CC1 (stereo not shown),-28.3
6,Cc1nnc2n1N=C(c1ccc(F)cc1F)CS2,-3.32
7,OC(c1ccc2c(c1)OCO2)c1nccc2ccccc12 (stereo not shown),-1.04
8,O=C(c1cc2ccccc2oc1=O)N(c1ccccc1)C1C=CS(=O)(=O)C1 (stereo not shown),2.29
9,O=C(NCc1cccs1)c1cc(-c2ccccc2)nn1CC1CC(c2cccnc2)=NO1 (stereo not shown),-51.8
10,N#C/C(=C\c1cccnc1)c1ccccc1[N+](=O)[O-],4.04
11,CCN(c1ccccc1)S(=O)(=O)c1ccc(Cl)c(NC(=O)CN2CCCCCC2)c1.O=C(O)C(=O)O,10.1
12,COc1ccc(CN2CCN(C3CCOCC3)CC2CCO)c(C)c1C (stereo not shown),-12.4
13,CCOC(=O)C1(Cc2cccc(F)c2)CCN(C2CCOCC2)CC1,-63.5
14,COC(=O)C1=C(c2cccc(OCc3ccccc3)c2)C[C@@H]2CC[C@H]1N2C(=O)NNCc1ccccc1,10.8
15,Cc1cc(C(=O)COc2ccccc2[N+](=O)[O-])c(C)n1-c1cccc(S(=O)(=O)N2CCOCC2)c1,-9.82
16,Cc1cccc(N(Cc2ccccc2)C(=O)c2cc(S(=O)(=O)N3CCOCC3)ccc2Cl)c1,-13.3
17,COc1ccc(OCC(=O)N2CCN(c3nnc(-c4ccccc4)c4ccccc34)CC2)cc1,-64.4
18,Cc1cc(C(=O)Nc2cccc(C)c2C)n(-c2ccccc2)n1,-11.7
19,Cc1ccc(Cl)cc1NC(=O)COC(=O)C1CC1,-5.31
20,COc1ccc(C(CNC(=O)COc2ccc([N+](=O)[O-])cc2)N2CCCCC2)cc1 (stereo not shown),-69.9
21,Clc1cccc(Cl)c1C1N2CCCN12 (stereo not shown),11.4
22,CCOC(=O)c1ccc(NC(=O)N2CCCCC2)cc1,3.33
